About 83,000 compounds went through this panel and 20% of them were active in at least one assay; those are over-represented in the sample as a whole.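 Step 1: grow cells in 96-well plates. Step 2: add test compound at a single concentration. Step 3: incubate 48 h. Step 4: record percent growth.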 Active and inactive are the calls of the source. The calls were made as follows: active = growth percent below 10; inactive = the rest.
Columns and labels:
Assay in all cases: NCI-60 one-dose screen, 48 h (100 = growth as untreated, 0 = no growth, -100 = all killed)
Settings in all cases: 10 µM
[1] = system: SK-MEL-2 melanoma
[2] = system: EKVX NSCLC
[3] = system: SN12C renal
[4] = system: UO-31 renal
[5] = system: TK-10 renal
[6] = system: ACHN renal
[7] = system: CAKI-1 renal
[8] = system: A498 renal
[9] = system: MOLT-4 leukemia
[10] = system: CCRF-CEM leukemia

Measured: growth

N#Cc1c(N)nc(-c2cc(F)cc(C(F)(F)F)c2)nc1-c1ccccc1F
active: [6] 2.03% | [8] 5.56%
inactive: [1] 90.4% | [2] 38.6% | [3] 24.9% | [4] 33.3% | [5] 38.1% | [7] 78.1% | [9] 50.1%

O=C(CCNC(=O)c1nc(-c2ccccc2)n(-c2ccc(Cl)cc2)n1)NO
inactive: [1] 91.7% | [2] 95.8% | [3] 103% | [4] 88.3% | [5] 94.4% | [6] 100% | [7] 97.3% | [8] 114% | [9] 98%

COc1cc(C(=O)/C=C/c2c[nH]c3ccccc23)cc(OC)c1OC
inactive: [1] 19.5% | [2] 35.2% | [3] 25.2% | [4] 20.9% | [5] 48% | [6] 18.7% | [7] 27.6% | [8] 10.2% | [9] 17.6%

C=CCn1c(SCC(=O)Nc2ccc(C(=O)/C=C/c3ccc(Cl)cc3)cc2)nnc1-c1cc(-c2ccccc2)nc2ccccc12
inactive: [1] 97.2% | [2] 79.1% | [3] 70.8% | [4] 35.4% | [5] 94.8% | [6] 82.3% | [7] 61.7% | [8] 81.4% | [9] 12.8%

CC(C1=C(CN(C(=O)Cc2cn(-c3ccccc3)nc2-c2ccc(Cl)cc2)C(C)C)Cc2ccccc21)c1ccccn1 (configuration not stated)
inactive: [1] 53% | [2] 41% | [3] 77% | [4] 27.4% | [5] 70.3% | [6] 60.4% | [7] 40.9% | [8] 50.6% | [10] 53.3% | [9] 29.3%

CNC(=O)c1cc(Oc2ccc3c(c2)sc2nc(-c4ccc(NC(=O)Nc5ccc(Cl)c(C(F)(F)F)c5)cc4)cn23)ccn1
inactive: [1] 75.4% | [2] 77.3% | [3] 87.3% | [4] 73.9% | [5] 81% | [6] 82.8% | [7] 80.6% | [8] 83% | [9] 64.2%

COc1ccc(/C=C/C(=O)C(=O)/C=C/c2ccc(OC)c(OC)c2)cc1OC
inactive: [1] 96.6% | [2] 62.6% | [5] 68.6% | [7] 84.3% | [8] 72.9% | [9] 23.4%
active: [3] 2.82% | [4] 0.571% | [6] -0.679%

CNC(=O)c1cn2c3c(c(N4CCN(C)CC4)c(F)cc3c1=O)OC[C@@H]2C
inactive: [1] 95.4% | [2] 93.5% | [3] 104% | [4] 92.3% | [5] 90.6% | [6] 111% | [7] 94.7% | [8] 92.8% | [9] 101%

C=CCn1c(SCC(=O)Nc2ccc(C(=O)/C=C/c3cc(OC)c(OC)c(OC)c3)cc2)nnc1-c1cc(-c2ccc(Cl)cc2)nc2ccccc12
inactive: [1] 103% | [2] 86.4% | [3] 86.8% | [4] 57.1% | [5] 113% | [6] 86.1% | [7] 67.2% | [8] 80.6% | [9] 52.6%

CC(=O)N[C@H](C(=O)N[C@@H](CCCNC(=N)N)C(=O)N[C@@H](CCCCN)C(=O)N[C@@H](CCCNC(=N)N)C(=O)NC(C(=O)N[C@@H](CC(C)C)C(=O)N[C@@H](CCCNC(=N)N)C(=O)N[C@@]1(C)CCC/C=C\CCC[C@@](C)(C(=O)N[C@@H](CCCNC(=N)N)C(=O)N[C@@H](CCC(=O)O)C(=O)N[C@@H](CC(C)C)C(=O)N[C@H](C(=O)N[C@@H](CCC(=O)O)C(N)=O)C(C)C)NC(=O)[C@H](CCC(N)=O)NC(=O)[C@H](CC(C)C)NC(=O)[C@H](CC(C)C)NC1=O)[C@@H](C)O)C(C)C (some centres not stated)
active: [1] -6.77% | [2] 0.7% | [3] -52% | [5] -37.3%
inactive: [4] 78.5% | [6] 41.2% | [7] 32.3% | [8] 26.9% | [9] 32.7%

CC[C@@H](C(=O)[C@@H](C)[C@@H](O)[C@H](C)[C@@H]1O[C@@H]([C@@H](CC)C(=O)O)CC[C@@H]1C)C1O[C@]2(C=CC(=O)[C@]3(CC[C@@](C)([C@H]4CC[C@](O)(CC)[C@H](C)O4)O3)O2)[C@H](C)C[C@@H]1C (some centres not stated)
inactive: [1] 40.7% | [2] 38% | [3] 27.6% | [4] 24.3% | [5] 57.7% | [6] 31.6% | [7] 27% | [9] 40.6%
active: [8] -11.4%

Cc1ccc(/C=C/C(=O)C(=O)/C=C/c2ccc(C)cc2)cc1
inactive: [1] 105% | [2] 92.7% | [3] 105% | [4] 89.7% | [5] 92% | [6] 104% | [7] 94.8% | [8] 101% | [9] 91.8%

CCCc1cn(CC(=O)Nc2nc3ccccc3s2)nn1
inactive: [1] 105% | [2] 101% | [3] 98.5% | [4] 65.9% | [5] 103% | [6] 101% | [7] 87.6% | [8] 129% | [9] 110%

O=C(CN1CCN(C(=O)c2ccccc2)CC1)Nc1ccccc1SCc1ccccc1
inactive: [1] 66.8% | [2] 72.3% | [3] 77.9% | [4] 52.2% | [5] 82.2% | [6] 80.8% | [7] 71.8% | [8] 86.6% | [9] 74.1%

COc1ccc(-c2cc(-c3ccccc3)nc(SCCCCCCC(=O)NO)n2)cc1
inactive: [1] 78% | [2] 74.2% | [3] 79.6% | [4] 34.3% | [5] 45.9% | [6] 45.4% | [7] 39.6% | [8] 48.7% | [9] 14.4%

Cc1cc(CSc2ccccc2C(=O)N2CC=C(c3ccccc3)CC2)on1
inactive: [1] 94.1% | [2] 90.7% | [3] 105% | [4] 88.1% | [5] 96.9% | [6] 91.6% | [7] 86.3% | [8] 98.4% | [9] 91.6%

C(=N\Nc1ncnc2sc3c(c12)CCNC3)/c1cccc2ccccc12
inactive: [1] 109% | [2] 92.7% | [3] 82.4% | [4] 74.4% | [5] 104% | [6] 47.9% | [7] 92% | [8] 98% | [9] 48.1%

CC1(C)N=C(N)N=C(N)N1c1cccc(C#N)c1
inactive: [1] 79.1% | [2] 67% | [3] 94.3% | [4] 77.9% | [5] 62.4% | [6] 37.1% | [7] 95.2% | [8] 69.8% | [10] 35.7% | [9] 31.2%

CCCN(CCC)C(=O)[C@H](CC)[C@@H]1CC[C@@H](C)[C@@H]([C@H](C)[C@@H](O)[C@@H](C)C(=O)[C@H](CC)C2O[C@]3(C=C[C@@H](O)[C@]4(CC[C@@](C)([C@H]5CC[C@](O)(CC)[C@H](C)O5)O4)O3)[C@H](C)C[C@@H]2C)O1 (some centres not stated)
active: [1] 0.709% | [2] -13.6% | [3] 3.43% | [4] -16.8% | [6] -2.43% | [7] -8.15% | [8] -20.3%
inactive: [5] 20.7% | [9] 15.3%

CC[C@@H](C(=O)[C@H](C)[C@H](O)[C@@H](C)[C@H]1O[C@H]([C@@H](CC)C(=O)O)CC[C@H]1C)C1O[C@]2(C=C[C@@H](O)[C@]3(CC[C@@](C)([C@H]4CC[C@](O)(CC)[C@H](C)O4)O3)O2)[C@H](C)C[C@@H]1C (some centres not stated)
active: [8] -69.6%
inactive: [1] 13.7% | [2] 31.3% | [3] 11.8% | [4] 34.5% | [5] 56.5% | [6] 31.2% | [7] 22.2% | [9] 17.3%

Oc1ccc(-c2[nH]c3ccccc3c2-c2nc3ccccc3o2)cc1
inactive: [1] 66.9% | [2] 83% | [3] 84.2% | [4] 40.9% | [5] 84.8% | [6] 51.6% | [7] 64% | [8] 81.4% | [9] 58.9%

CCCCN(CCCC)C(=O)[C@H](CC)[C@@H]1CC[C@@H](C)[C@@H]([C@H](C)[C@@H](O)[C@@H](C)C(=O)[C@H](CC)C2O[C@]3(C=CC(=O)[C@]4(CC[C@@](C)([C@H]5CC[C@](O)(CC)[C@H](C)O5)O4)O3)[C@H](C)C[C@@H]2C)O1 (some centres not stated)
inactive: [1] 26.2% | [2] 27.7% | [3] 28.7% | [4] 13.4% | [5] 42.6% | [6] 13.7% | [7] 21.6% | [8] 41% | [9] 39.4%

CC[C@H]1OC(=O)[C@H](C)[C@@H](O[C@H]2C[C@@](C)(OC)[C@@H](O)[C@H](C)O2)[C@H](C)[C@@H](O[C@@H]2O[C@H](C)C[C@H](N(C)C)[C@H]2O)[C@](C)(OC)C/C(C)=C2/O[C@@]1(C)C=C2C
active: [1] -17.3% | [9] 1.08%
inactive: [2] 75% | [3] 76.9% | [4] 50.5% | [5] 97.4% | [6] 24.5% | [7] 21.7% | [8] 83.9%

CC(C)(C)OC(=O)N1CCc2c(sc3ncnc(N/N=C/c4ccc(Br)cc4)c23)C1
inactive: [1] 68.4% | [2] 52% | [3] 75.2% | [4] 44.7% | [5] 78.2% | [6] 53.1% | [7] 41% | [8] 31.2% | [9] 33.9%

Cc1c(O)c(=O)ccn1C1CCC(CC2CCC(n3ccc(=O)c(O)c3C)CC2)CC1 (configuration not stated)
inactive: [1] 66.8% | [2] 10.2% | [3] 41.5% | [4] 38.6% | [5] 50.1% | [6] 35.7% | [7] 25.2% | [8] 50.9% | [9] 25.7%
